Test [1] concerns the target Endonuclease 4 (Escherichia coli (strain K12)) (UniProt P0A6C1). Description: Counterscreen for APE1 Inhibitors: qHTS Validation Assay for Inhibitors of Endonuclease IV (AID 1708). The procedure, abridged:
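2 nM enzyme was preincubated with compounds for 15 min at room temperature in 50 mM Tris-HCl pH 7.5, 50 mM NaCl, 2 mM MgCl2, 1 mM DTT, 0.01% Tween-20. 50 nM THF-abasic TAMRA/BHQ-2 duplex substrate started the reaction.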
Background: A counterscreen serves to expose hits that act by an unwanted route or on another target.

A short description of test [2]: qHTS for differential inhibitors of proliferation of Plasmodium falciparum line 3D7 (AID 1876; note: potency is the fitted concentration of half-maximal effect). (In qHTS, concentration-response curves come from the screen itself.)
Test [3] in a line: qHTS for differential inhibitors of proliferation of Plasmodium falciparum line D10 (AID 1877).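 Note: parasites grown with compound for 72 h before DNA staining.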 Note: potency is the fitted concentration of half-maximal effect.
Test [4] is described as follows: qHTS for differential inhibitors of proliferation of Plasmodium falciparum line W2 (AID 1883).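 Note: parasites grown with compound for 72 h before lysis and staining.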 Note: potency is the fitted concentration of half-maximal effect. Conditions: Potency: Plasmodium falciparum W2 proliferation inhibition.
Test [5] in a line: qHTS for differential inhibitors of proliferation of Plasmodium falciparum line HB3 (AID 1886).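 Note: parasites grown with compound for 72 h before SYBR Green readout.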 Note: potency is the fitted concentration of half-maximal effect. Conditions: Potency: Plasmodium falciparum HB3 proliferation inhibition.
The nature of test [6]: Quantitative high throughput screen for delayed death inhibitors of the malarial parasite plastid, 96 hour incubation (AID 488745). Note: nearly all actives have a fitted effect of over 70% in size. Note: potency is the fitted concentration of half-maximal effect. The procedure, abridged:
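P. falciparum carrying an integrated firefly luciferase reporter, grown in erythrocytes (2% hematocrit, 0.1% parasitemia final) in RPMI 1640/0.5% Albumax, was exposed to compound for 96 h (two generations) at 37 C, 5% CO2. Luminescence decrease indicated growth inhibition.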

Test [7] concerns the target Voltage-gated inwardly rectifying potassium channel KCNH2 (Homo sapiens) (UniProt Q12809). Description: qHTS Assay for Small Molecule Inhibitors of the Human hERG Channel Activity (AID 588834).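 Note: lower thallium flux fluorescence means stronger hERG block; nearly all actives have a fitted effect of over 50% in size.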 Note: potency is the fitted concentration of half-maximal effect. The procedure, abridged: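 Blockade is seen as reduced FluxOR thallium-flux fluorescence in U2OS cells expressing hERG from a BacMam construct, in Opti-MEM with 2% FCS. Concentration-response data fitted to the Hill equation for AC50.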

Test [8] concerns the target Ferritin light chain (Equus caballus) (UniProt P02791). Description: qHTS Validation Assay for Identification of Novel General Anesthetics (AID 2323). Note: series mostly up to about 77 µM. Summed up:
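Normalized fluorescence response, scaled between free 1-AMA and 1-AMA/apoferritin complex, fitted to a four-parameter Hill equation for concentration-effect values. Binding mix: 10 uM horse-spleen apoferritin, 50% saturated 1-AMA in PBS; read 380/535 nm after 10 min.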

Test [9] in a line: Cytotoxicity counterscreen for inhibitors of SARS-CoV-2 cell entry (AID 1645845; calls by dose curve; note: series mostly up to about 57 µM; nearly all actives have a fitted effect of over 50% in size). Conditions: outcome: dose series up to 57.1 µM unless noted. The procedure, abridged: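 Expi293F/hACE2 cells seeded overnight; cpd pin-transferred in DMSO, 1 h preincubation, + media, 48 h 37 C 5% CO2; ATPLite 1step luminescence; normalized to cells and no cells.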

The results in this text go back to PubChem BioAssay (NCATS).

Inconclusive results are not listed. Calls of active or inactive are those of the source. Unless noted, calls come from the whole dose curve; as a rule, active = well fitted curve in the direction sought with a large enough effect; inconclusive = small, poorly fitted or top-dose-only effect, or another doubt; inactive = no such curve, though single readings can be large; an effect the other way counts as inactive or inconclusive.

Chain of Voltage-gated inwardly rectifying potassium channel KCNH2 (Homo sapiens) (Q12809 whole entry, looked up): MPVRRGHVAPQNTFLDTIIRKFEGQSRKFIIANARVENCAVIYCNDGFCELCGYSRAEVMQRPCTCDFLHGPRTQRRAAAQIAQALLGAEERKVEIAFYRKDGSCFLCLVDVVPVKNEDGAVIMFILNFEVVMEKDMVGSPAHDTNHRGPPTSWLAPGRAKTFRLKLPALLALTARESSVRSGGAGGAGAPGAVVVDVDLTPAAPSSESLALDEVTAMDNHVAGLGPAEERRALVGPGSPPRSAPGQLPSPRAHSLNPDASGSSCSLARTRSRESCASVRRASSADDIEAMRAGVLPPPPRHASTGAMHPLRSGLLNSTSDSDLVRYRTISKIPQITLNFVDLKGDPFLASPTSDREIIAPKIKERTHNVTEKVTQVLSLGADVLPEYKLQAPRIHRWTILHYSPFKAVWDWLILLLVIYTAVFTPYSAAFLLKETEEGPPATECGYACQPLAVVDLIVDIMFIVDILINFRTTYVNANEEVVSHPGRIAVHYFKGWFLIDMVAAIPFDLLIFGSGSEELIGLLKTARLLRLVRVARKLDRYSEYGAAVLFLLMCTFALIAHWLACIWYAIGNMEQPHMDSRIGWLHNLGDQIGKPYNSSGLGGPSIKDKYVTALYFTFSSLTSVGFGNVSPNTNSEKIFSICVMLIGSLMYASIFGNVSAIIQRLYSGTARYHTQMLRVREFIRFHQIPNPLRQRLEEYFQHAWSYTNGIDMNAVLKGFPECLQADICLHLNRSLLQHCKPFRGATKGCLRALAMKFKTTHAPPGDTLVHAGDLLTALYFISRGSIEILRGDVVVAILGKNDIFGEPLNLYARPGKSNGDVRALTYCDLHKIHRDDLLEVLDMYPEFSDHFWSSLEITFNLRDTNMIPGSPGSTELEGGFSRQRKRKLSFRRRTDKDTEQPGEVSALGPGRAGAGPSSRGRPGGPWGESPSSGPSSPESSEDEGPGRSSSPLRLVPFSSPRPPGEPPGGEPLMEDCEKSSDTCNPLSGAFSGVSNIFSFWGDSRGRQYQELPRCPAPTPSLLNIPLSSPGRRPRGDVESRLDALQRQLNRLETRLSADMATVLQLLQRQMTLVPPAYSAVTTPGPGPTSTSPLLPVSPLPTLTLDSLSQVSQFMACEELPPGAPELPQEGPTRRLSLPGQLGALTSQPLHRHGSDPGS
Chain of Ferritin light chain (Equus caballus) (P02791 2-175 limits assumed): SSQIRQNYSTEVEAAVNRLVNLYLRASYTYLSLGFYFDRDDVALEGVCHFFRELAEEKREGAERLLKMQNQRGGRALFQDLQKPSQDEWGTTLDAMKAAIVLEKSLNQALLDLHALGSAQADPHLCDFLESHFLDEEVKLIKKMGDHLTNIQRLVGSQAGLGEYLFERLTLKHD

With `C[C@]12CC[C@H]3[C@@H](CCC4C[C@H](O)CC[C@@]43C)[C@@H]1CC[C@@H]2O` (some centres not stated), the Potency entry in test [1], in test [2], in [3], in test [4], in [5] and in test [6] was “inactive” in each case. In addition, in test [7], the Potency entry is “inactive”.
Take `COc1ccc2c(c1O)-c1cccc3c1C(C2)N(C)CC3` (configuration not stated): the Potency entry in test [1], in test [8] and in test [6] was “inactive” throughout. For the same compound, the Potency was 10 µM (active) in test [2], 14.1 µM (active) in test [3], 7.94 µM (active) in test [4] and 12.6 µM (active) in test [5].
For the compound `COc1cc(C[C@@H](C)N)c(OC)cc1I`, the Potency entry in test [1], in [2], in test [3], in [5], in test [8] and in test [6] was “inactive” each time. For the same compound, in test [7], the Potency result was “inactive”. In addition, the Potency in test [4] was 3.98 µM (active).
For `NC(Cn1ccc(=O)[nH]c1=O)C(=O)O` (configuration not stated), the Potency result in test [1], in [2], in test [3], in test [4], in test [5] and in test [8] was “inactive” each time. In addition, the Potency entry in test [6] and in [7] was “inactive” each time.
With `COC(=O)C(N)CCCN=C(N)N[N+](=O)[O-]` (configuration not stated), the Potency entry in test [2], in test [3], in test [4], in [5], in test [8] and in [6] was “inactive” in each case. In addition, the Potency result in test [7] was “inactive”.
As to `C=CCN1CC[C@@]2(C)c3cc(O)ccc3CC1[C@@H]2C`, the Potency result in test [1], in [8], in [6] and in test [7] was “inactive” in each case. Further, the Potency was 12.6 µM (active) in test [3] and 6.31 µM (active) in [4].
On to `CCN1C[C@]2(C)CC[C@H](O)[C@@]34[C@@H]5C[C@@H]6[C@@H](OC)C[C@@](O)(C5[C@H]6O)[C@@H](C[C@@H]23)[C@@H]14`, for which the Potency entry in test [1], in [2], in [3], in [5], in test [8] and in test [6] was “inactive” each time. For the same compound, the Potency result in test [7] was “inactive”.
As for `Nc1ncnc2c1ncn2[C@@H]1O[C@H](COP(=O)(O)CP(=O)(O)OP(=O)(O)O)[C@H](O)[C@H]1O`, the Potency result in test [1], in [2], in test [3], in test [4], in test [5] and in [8] was “inactive” throughout. Besides, the Potency result in test [6] and in test [7] was “inactive” each time.
For the compound `C[N+]1(C)C2CC(OC(=O)C(CO)c3ccccc3)CC1C1OC12` (configuration not stated), the Potency entry in test [1], in [2], in test [3], in test [4], in test [5] and in test [8] was “inactive” in each case. Also, the Potency entry in test [6] and in [7] was “inactive” in each case.
For the compound `CCCN1CCC[C@@H](c2cccc(C#N)c2)C1`, the Potency result in test [1], in test [2], in test [3], in test [5], in test [8] and in test [6] was “inactive” each time. Also, the Potency entry in test [7] was “inactive”. Also, the Potency in [4] is 11.2 µM (active).
As to `CC12CCC3C(CCC4=C(O)C(=O)CCC43C)C1CCC2=O` (configuration not stated), the Potency result in test [1], in test [2], in test [3], in test [8], in test [6] and in test [7] was “inactive” each time.
Turning to `CN1C[C@@H](CS(=O)(=O)N(C)C)C[C@@H]2c3cccc4c3c(cn4C)C[C@H]21`, the Potency entry in test [1], in [8] and in test [7] was “inactive” in each case. The Potency in test [2] was 3.98 µM (active); in test [4], 3.55 µM (active).
Regarding `CCCN1CCCC(c2cccc(O)c2)C1` (configuration not stated), the Potency result in test [1], in [2], in test [3], in [5], in test [8] and in test [6] was “inactive” each time. Further, in test [7], the Potency result was “inactive”. Besides, the Potency in test [4] is 8.91 µM (active).
For `NCC#Cc1ccccc1`, the Potency result in [1], in test [2], in [3], in test [5], in [8] and in test [6] was “inactive” in each case. The Potency result in test [7] is “inactive”. The Potency in test [4] is 12.6 µM (active).
With `CCCCN1C2CCC1CC(OC(c1ccc(F)cc1)c1ccc(F)cc1)C2` (configuration not stated), in test [1], the Potency result is “inactive”. The Potency in test [2] was 0.891 µM (active); in test [3], 2.24 µM (active); in test [4], 0.631 µM (active); in test [5] it was 1 µM (active); in test [6], 1.85 µM (active); in test [7], 0.0891 µM (active).
As to `CCCN(CCC)[C@@H]1CCc2c(F)ccc(O)c2C1`, the Potency result in test [1], in [8] and in test [7] was “inactive” in each case. The Potency in test [2] is 1.58 µM (active); in test [3] it was 2.24 µM (active); in test [4] it was 0.891 µM (active); in test [5], 1.41 µM (active); in test [6], 2.62 µM (active).
`CC1Cc2cc3c(cc2C(c2ccc(N)cc2)=NN1)OCO3` (configuration not stated): the Potency entry in [1], in [3], in [8] and in test [6] was “inactive” throughout. The Potency in test [4] was 2.24 µM (active).
Take `CCOC(=O)C=C(C)C=CC[C@@H](C)CCCC(C)C`: in [9], the Potency entry was “inactive”.
